17 compounds from ChEMBL document CHEMBL1961873, “Compounds: GSK PKIS; Assays: Nanosyn kinase panel” (2012) can be followed below.

The structures appear in SMILES notation.

Experiment [1] has as its target Tyrosine-protein kinase SYK (Homo sapiens) (UniProt P43405). As to conditions: at 1 µM.
For experiment [2], the target named is T1, Tyrosine-protein kinase Tec (Homo sapiens) (UniProt P42680).
T1 sequence (whole entry): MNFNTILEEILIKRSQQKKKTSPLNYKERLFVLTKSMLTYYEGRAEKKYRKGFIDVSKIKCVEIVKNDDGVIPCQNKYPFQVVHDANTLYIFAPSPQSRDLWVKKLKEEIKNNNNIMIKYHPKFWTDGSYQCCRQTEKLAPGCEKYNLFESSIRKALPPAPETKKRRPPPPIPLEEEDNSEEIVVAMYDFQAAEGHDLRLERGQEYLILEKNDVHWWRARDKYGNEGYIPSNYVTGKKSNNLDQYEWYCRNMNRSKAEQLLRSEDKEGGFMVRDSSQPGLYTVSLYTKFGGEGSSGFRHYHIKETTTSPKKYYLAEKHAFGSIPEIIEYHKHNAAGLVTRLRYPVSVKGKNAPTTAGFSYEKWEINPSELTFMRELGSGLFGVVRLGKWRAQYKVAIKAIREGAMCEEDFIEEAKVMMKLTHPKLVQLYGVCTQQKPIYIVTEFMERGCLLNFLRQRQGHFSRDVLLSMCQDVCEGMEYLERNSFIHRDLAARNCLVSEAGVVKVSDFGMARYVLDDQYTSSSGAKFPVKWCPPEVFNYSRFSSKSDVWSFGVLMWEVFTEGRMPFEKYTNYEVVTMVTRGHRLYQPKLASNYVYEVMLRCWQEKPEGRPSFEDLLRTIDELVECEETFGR
As to conditions: at 0.1 µM.

For experiment [3], the target named is T1, Tyrosine-protein kinase Tec (Homo sapiens). As to conditions: at 1 µM.
Experiment [4] has as its target Angiopoietin-1 receptor (Homo sapiens) (UniProt Q02763). Conditions: at 0.1 µM.
Experiment [5] has the same target. As to conditions: at 1 µM.
In experiment [6] the target is T2, Non-receptor tyrosine-protein kinase TNK1 (Homo sapiens) (UniProt Q13470).
T2 sequence (whole entry): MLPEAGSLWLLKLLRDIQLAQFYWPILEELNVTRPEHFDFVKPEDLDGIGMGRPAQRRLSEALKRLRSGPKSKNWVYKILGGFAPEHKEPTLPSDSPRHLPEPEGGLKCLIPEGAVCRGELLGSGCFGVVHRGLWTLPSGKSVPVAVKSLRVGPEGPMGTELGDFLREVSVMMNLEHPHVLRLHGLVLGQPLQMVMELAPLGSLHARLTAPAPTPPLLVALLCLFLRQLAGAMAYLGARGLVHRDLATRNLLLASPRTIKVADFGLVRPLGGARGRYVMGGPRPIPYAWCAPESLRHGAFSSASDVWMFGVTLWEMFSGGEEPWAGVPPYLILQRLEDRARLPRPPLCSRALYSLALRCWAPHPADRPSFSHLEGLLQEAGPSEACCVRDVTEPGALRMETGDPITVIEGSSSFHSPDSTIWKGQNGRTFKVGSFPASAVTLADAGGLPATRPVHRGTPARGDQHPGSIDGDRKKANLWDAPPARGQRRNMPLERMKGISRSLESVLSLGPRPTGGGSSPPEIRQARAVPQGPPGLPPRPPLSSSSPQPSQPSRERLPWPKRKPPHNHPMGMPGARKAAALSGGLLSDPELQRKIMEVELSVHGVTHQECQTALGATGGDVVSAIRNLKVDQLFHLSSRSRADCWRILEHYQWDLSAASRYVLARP
As to conditions: at 0.1 µM.

In experiment [7] the target is T2, Non-receptor tyrosine-protein kinase TNK1 (Homo sapiens). Conditions: at 1 µM.
Experiment [8] concerns the target Activated CDC42 kinase 1 (Homo sapiens) (UniProt Q07912). Conditions: at 0.1 µM.
Experiment [9] shares this target. As to conditions: at 1 µM.
For experiment [10], the target named is High affinity nerve growth factor receptor (Homo sapiens) (UniProt P04629). As to conditions: at 0.1 µM.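 Also: each value is a mean of replicate percent inhibition readings against TRKA kinase.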
High affinity nerve growth factor receptor (Homo sapiens), sequence (P04629 33-796 limits assumed): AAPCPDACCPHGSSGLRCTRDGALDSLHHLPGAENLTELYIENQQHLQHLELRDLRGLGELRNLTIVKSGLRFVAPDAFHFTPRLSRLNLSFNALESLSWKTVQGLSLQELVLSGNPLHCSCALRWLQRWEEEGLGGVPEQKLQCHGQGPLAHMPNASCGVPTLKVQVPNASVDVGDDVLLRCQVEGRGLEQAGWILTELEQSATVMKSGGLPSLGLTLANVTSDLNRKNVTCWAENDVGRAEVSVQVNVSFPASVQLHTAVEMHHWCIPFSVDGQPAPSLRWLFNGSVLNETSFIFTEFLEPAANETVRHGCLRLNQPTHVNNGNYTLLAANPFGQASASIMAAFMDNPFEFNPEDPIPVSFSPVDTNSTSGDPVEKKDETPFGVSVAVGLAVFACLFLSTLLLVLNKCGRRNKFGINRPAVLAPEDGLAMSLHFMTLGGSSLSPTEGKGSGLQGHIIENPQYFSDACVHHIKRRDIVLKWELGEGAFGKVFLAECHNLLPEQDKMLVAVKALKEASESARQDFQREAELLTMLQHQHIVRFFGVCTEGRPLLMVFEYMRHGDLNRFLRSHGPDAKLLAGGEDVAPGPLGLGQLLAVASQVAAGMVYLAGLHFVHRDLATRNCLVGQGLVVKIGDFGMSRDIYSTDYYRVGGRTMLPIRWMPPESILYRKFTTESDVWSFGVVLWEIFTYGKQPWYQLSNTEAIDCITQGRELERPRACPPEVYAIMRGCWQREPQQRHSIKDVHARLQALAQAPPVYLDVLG

Activated CDC42 kinase 1 (Homo sapiens), sequence (Q07912 whole entry, looked up): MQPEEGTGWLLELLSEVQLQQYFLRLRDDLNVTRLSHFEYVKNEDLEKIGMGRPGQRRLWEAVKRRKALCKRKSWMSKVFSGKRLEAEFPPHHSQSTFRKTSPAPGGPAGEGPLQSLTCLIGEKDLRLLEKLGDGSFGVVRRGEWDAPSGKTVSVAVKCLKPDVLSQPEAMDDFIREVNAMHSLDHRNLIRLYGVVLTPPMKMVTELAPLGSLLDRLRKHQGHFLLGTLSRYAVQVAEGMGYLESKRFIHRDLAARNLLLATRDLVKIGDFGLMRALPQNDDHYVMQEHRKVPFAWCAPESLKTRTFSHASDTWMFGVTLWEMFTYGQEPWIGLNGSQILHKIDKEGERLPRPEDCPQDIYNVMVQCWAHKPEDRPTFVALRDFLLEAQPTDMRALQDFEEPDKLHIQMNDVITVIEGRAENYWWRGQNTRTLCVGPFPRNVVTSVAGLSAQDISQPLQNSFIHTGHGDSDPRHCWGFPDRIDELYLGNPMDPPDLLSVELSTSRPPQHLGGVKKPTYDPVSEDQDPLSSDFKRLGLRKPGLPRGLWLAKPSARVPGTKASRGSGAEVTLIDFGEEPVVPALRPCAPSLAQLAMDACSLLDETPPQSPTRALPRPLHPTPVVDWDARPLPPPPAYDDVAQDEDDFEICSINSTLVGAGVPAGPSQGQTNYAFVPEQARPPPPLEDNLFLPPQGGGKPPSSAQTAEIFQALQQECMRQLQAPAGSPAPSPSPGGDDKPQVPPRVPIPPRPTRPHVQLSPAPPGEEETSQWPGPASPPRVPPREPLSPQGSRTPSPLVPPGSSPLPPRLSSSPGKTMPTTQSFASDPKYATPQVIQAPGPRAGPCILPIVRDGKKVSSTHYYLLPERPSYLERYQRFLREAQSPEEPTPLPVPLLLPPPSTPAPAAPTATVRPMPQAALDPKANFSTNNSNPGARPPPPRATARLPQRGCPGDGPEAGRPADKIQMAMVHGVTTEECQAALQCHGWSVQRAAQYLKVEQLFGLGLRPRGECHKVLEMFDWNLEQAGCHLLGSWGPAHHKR
Angiopoietin-1 receptor (Homo sapiens), sequence (Q02763 whole entry): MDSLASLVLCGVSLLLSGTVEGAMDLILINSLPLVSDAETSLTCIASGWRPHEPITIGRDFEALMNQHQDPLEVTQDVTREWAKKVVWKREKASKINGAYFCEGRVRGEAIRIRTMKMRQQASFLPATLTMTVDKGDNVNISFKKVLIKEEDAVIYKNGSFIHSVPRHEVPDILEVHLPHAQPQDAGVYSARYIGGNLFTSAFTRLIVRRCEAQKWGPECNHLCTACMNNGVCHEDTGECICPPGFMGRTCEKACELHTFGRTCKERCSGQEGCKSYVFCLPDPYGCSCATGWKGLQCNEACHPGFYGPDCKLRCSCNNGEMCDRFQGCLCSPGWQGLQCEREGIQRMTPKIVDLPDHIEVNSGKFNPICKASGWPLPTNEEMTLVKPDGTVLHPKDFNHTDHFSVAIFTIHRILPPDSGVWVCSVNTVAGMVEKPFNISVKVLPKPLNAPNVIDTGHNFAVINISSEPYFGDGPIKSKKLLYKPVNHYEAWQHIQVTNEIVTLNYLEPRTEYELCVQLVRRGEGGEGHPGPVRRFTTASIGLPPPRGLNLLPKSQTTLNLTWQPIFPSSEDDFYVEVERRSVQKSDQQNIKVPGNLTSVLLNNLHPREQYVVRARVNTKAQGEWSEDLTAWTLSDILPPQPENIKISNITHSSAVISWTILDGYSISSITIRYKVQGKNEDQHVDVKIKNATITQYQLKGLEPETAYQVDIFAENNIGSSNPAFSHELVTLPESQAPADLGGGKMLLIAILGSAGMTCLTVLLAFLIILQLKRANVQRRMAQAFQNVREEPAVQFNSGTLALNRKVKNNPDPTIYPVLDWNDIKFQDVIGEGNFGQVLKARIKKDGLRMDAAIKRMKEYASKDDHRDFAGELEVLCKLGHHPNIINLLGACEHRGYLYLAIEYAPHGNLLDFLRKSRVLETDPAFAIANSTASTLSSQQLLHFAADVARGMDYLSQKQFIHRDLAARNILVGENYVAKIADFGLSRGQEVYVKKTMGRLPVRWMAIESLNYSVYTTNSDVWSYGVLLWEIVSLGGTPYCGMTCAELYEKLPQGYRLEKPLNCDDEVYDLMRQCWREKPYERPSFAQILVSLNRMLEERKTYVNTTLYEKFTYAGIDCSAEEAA

A word on the inhibition: it is the change of the read-out against control, counted positive when it falls. In the case of `Fc1ccc(-c2nn3ccccc3c2-c2ccncc2)cc1`, the inhibition is 0.32% in [1]; 1.22% in experiment [2]; 2.64% in experiment [3]; 3.2% in experiment [4]; 4.76% in experiment [5]; -0.64% in experiment [6]. Also, the inhibition in experiment [7] was 0.91%; in [8] it was 0.16%; in experiment [9], 0.87%; in experiment [10], 2.3%.

Regarding `CN1CCC(n2cnc(-c3ccc(F)cc3)c2-c2ccnc(Nc3ccccc3)n2)CC1`, the inhibition was 0.18% in [1]; 3.59% in [2]; 3.4% in experiment [3]; 2.95% in [4]; 4.52% in experiment [5]; -0.22% in [6]. Also, the inhibition in experiment [7] is 7.4%; in experiment [8], 0.74%; in experiment [9] it was 2.45%; in [10] it was -0.03%.

Take `CCn1c(-c2nonc2N)nc2ccccc21`: the inhibition in experiment [1] is 0.1%; in experiment [2], 3.65%; in [3] it was 7.35%; in experiment [4], 0.56%; in experiment [5], -0.01%; in [6] it was 2.77%. The inhibition in [7] was determined as 4.19%; in experiment [8], 1.12%; in [9], 2.47%; in [10], 3.39%.

Turning to `CC(=O)Nc1cccc(C#Cc2cncnc2Nc2ccc(OCc3cccc(F)c3)c(Cl)c2)c1`, the inhibition is 0.71% in experiment [1]; 5.52% in experiment [2]; 8.88% in experiment [3]; 1.44% in experiment [4]; 7.33% in experiment [5]; 0.67% in experiment [6]. Further, the inhibition in [7] came out at 1.04%; in experiment [8], 1.8%; in experiment [9], 5.63%; in experiment [10], 0.89%.

With `Fc1ccc(-c2nn3ncccc3c2-c2ccnc(Nc3ccc4c(c3)OCCO4)n2)cc1`, the inhibition in experiment [1] was -3.1%; in [2], 11.3%; in experiment [3], 45.3%; in [4], 6.26%; in [5], 23.4%; in experiment [6], 8.48%. Further, the inhibition in experiment [7] came out at 30.4%; in [8], 1.35%; in [9], 13%; in experiment [10] it was 2.82%.

As for `CC(=O)NCc1cccc(C#Cc2cncnc2Nc2ccc(OCc3cccc(F)c3)c(Cl)c2)c1`, the inhibition in experiment [1] was 2.55%; in experiment [2], 0.58%; in experiment [3] it was 0.89%; in experiment [4], 0.95%; in experiment [5] it was 4.38%; in experiment [6], -1.56%. Also, the inhibition in [7] is -1.3%; in experiment [8], -0.45%; in [9] it was -0.03%; in [10] it was 1.25%.

On to `CN1CCC(n2cnc(-c3ccc(F)cc3)c2-c2ccnc(N)n2)CC1`, for which the inhibition in [1] was -1.2%; in [2], 3.52%; in experiment [3] it was 5.01%; in [4], 3.13%; in [5], 2.56%; in experiment [6], 1.5%. The inhibition is 8.96% in experiment [7], 0.57% in experiment [8], 1.23% in [9] and 0.03% in experiment [10].

As to `COc1ccc(-c2nn3ncccc3c2-c2ccnc(Nc3ccc4c(c3)OCCO4)n2)cc1`, the inhibition was -0.41% in experiment [1]; 1.33% in experiment [2]; 11.9% in experiment [3]; 8.07% in [4]; 45.9% in experiment [5]; 6.95% in experiment [6]. Also, the inhibition is 51.1% in [7], -0.12% in [8], 3.47% in experiment [9] and 0.04% in experiment [10].

On to `COC(=O)Nc1nc2ccc(S(=O)(=O)c3ccc(NC(=O)Nc4cc(C(F)(F)F)ccc4F)cc3)cc2[nH]1`, for which the inhibition is 0.05% in experiment [1]; 3.65% in [2]; 2.49% in experiment [3]; 5.47% in experiment [4]; 10.9% in experiment [5]; -0.2% in experiment [6]. Besides, the inhibition in [7] was -6.28%; in experiment [8], 0.69%; in experiment [9], 0.6%; in experiment [10], 1.94%.

Consider `[O-][S+]1CCN(Cc2ccc(-c3ccc4ncnc(Nc5ccc(OCc6cccc(F)c6)c(Cl)c5)c4c3)o2)CC1`, for which the inhibition amounted to 0.31% in experiment [1]; 2.12% in experiment [2]; 4.55% in [3]; 3.66% in [4]; 5.42% in [5]; 2.94% in [6]. Moreover, the inhibition in [7] turned out to be 11.7%; in experiment [8], 1.61%; in experiment [9], 1.32%; in [10], 3.52%.

Regarding `NS(=O)(=O)c1ccc(N/N=C2\C(=O)Nc3ccc4ncccc4c32)cc1`, the inhibition in [1] was 22.4%; in experiment [2] it was 8.53%; in [3], 38.3%; in experiment [4] it was 5.02%; in experiment [5] it was 11.5%; in experiment [6] it was 14.6%. Besides, the inhibition in [7] came out at 56.8%; in [8], 1.85%; in experiment [9] it was 8.38%; in experiment [10], 6.88%.

For `Cc1cccc(Nc2ncc(-c3ccccc3)o2)c1`, the inhibition in experiment [1] came out at 2.98%; in experiment [2], 6.33%; in experiment [3], 4.84%; in [4], 5.06%; in [5], 4.9%; in [6] it was 1.78%. The inhibition turned out to be 4.17% in experiment [7], 1.1% in [8], 3.4% in experiment [9] and 0.19% in [10].

Take `O=C(O[C@H]1CN[C@H](C#Cc2cc3ncnc(Nc4ccc(Cc5ccccc5)cc4)c3s2)C1)N1CCOCC1`: the inhibition is -3.86% in experiment [1]; -0.07% in [2]; 4.05% in experiment [3]; -0.43% in experiment [4]; 2.3% in experiment [5]; 0.66% in [6]. Also, the inhibition in [7] turned out to be 5.45%; in experiment [8], 0.74%; in experiment [9], 0.96%; in experiment [10], 1.4%.

With `COc1ccc(-c2cc(-c3c[nH]nc3-c3ccccn3)ccn2)cc1`, the inhibition is -0.69% in [1]; 4.44% in experiment [2]; 5.59% in experiment [3]; 2.18% in experiment [4]; 2.66% in [5]; 4.34% in experiment [6]. For the same compound, the inhibition in [7] stood at 11.9%; in experiment [8], 1.58%; in experiment [9], 3.35%; in experiment [10] it was 1.86%.

`FC(F)(F)c1cccc(-c2nn3ncccc3c2-c2ccnc(Nc3ccc4c(c3)OCCO4)n2)c1`: the inhibition in experiment [1] was -1.91%; in experiment [2], 4.21%; in experiment [3], 15.5%; in [4], 4.09%; in [5], 10.6%; in experiment [6] it was 1.44%. Further, the inhibition in experiment [7] came out at 5.7%; in [8] it was 0.31%; in experiment [9], 0.47%; in [10], 1.71%.

For `COc1cccc(-c2c[nH]c3c(N/N=C/c4ccncc4)ncnc23)c1`, the inhibition in [1] was 4.79%; in experiment [2], 3.87%; in experiment [3], 16.5%; in experiment [4], 4.98%; in experiment [5], 27.5%; in experiment [6], 10%. For the same compound, the inhibition in experiment [7] came out at 41.7%; in experiment [8] it was 1.63%; in [9], 15.3%; in experiment [10] it was 6.49%.

Take `CS(=O)(=O)CCNCc1coc(-c2ccc3ncnc(Nc4ccc(OCc5ccccc5)cc4)c3c2)c1`: the inhibition was determined as 3.66% in [1]; 4.07% in experiment [2]; 6.39% in experiment [3]; 3.15% in experiment [4]; 4.19% in experiment [5]; 4.53% in [6]. Further, the inhibition turned out to be 7.58% in experiment [7], 1.22% in [8], 2.21% in experiment [9] and 1.72% in experiment [10].
